Common to all, as to test: NCI-60 one-dose screen, 48 h (100 = growth as untreated, 0 = no growth, -100 = all killed)
Details in all cases: 10 µM

Assay [1] has as its system HCT-15 colon.
Assay [2] relates to HT29 colon.
Assay [3] concerns SNB-19 CNS.
Assay [4] concerns U251 CNS.
Assay [5] concerns PC-3 prostate.
Assay [6] deals with SK-MEL-5 melanoma.
The subject of assay [7] is UACC-62 melanoma.
The subject of assay [8] is LOX IMVI melanoma.
Assay [9] has as its system SK-MEL-2 melanoma.
The test system of assay [10] is EKVX NSCLC.
Assay [11] has as its system SN12C renal.
The test system of assay [12] is TK-10 renal.
For assay [13], the system named is ACHN renal.
For assay [14], the system named is CAKI-1 renal.
Assay [15] has as its system A498 renal.
Assay [16] has as its system CCRF-CEM leukemia.
For assay [17], the system named is MOLT-4 leukemia.
For assay [18], the system named is SK-MEL-28 melanoma.
For assay [19], the system named is UO-31 renal.

These results are taken from PubChem BioAssay (NCI).

The panel holds about 83,000 compounds, 20% with a hit somewhere; the sample as a whole holds those more often.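 Treatment: one concentration, 48 hours, 96-well format. Scoring: percent growth, with anything below 10 considered active.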 Unmarked numbers belong to inactive results. Active and inactive are the calls of the source.

With `O=C1Nc2ccc(Cl)cc2/C1=C/c1cccc(OCc2ccccc2)c1`, the growth in [1] was 22.3%; in assay [2], 30.7%; in assay [3] it was 44.2%; in assay [4], 3.61% (active); in assay [5], 29.3%; in [6], 22.4%. Besides, the growth in assay [7] was 26.3%; in [8] it was 1.77% (active); in assay [9] it was 28.4%; in assay [10], 19.4%; in [11] it was 36.1%; in assay [12], 77.2%. In addition, the growth in [13] was 24.3%; in assay [14], 34.6%; in assay [15] it was 84.2%; in assay [16], -21.5% (active); in assay [17], -20.6% (active).

In the case of `Cc1noc2c(Cc3ccc([N+](=O)[O-])cc3)nn(CC(=O)N/N=C/c3ccc(Br)cc3)c(=O)c12`, the growth is 94.8% in assay [1]; 86.1% in assay [2]; 69.6% in assay [3]; 70.4% in [4]; 78.1% in [5]; 92% in assay [6]. Besides, the growth in assay [7] was 80.1%; in [8] it was 52.2%; in assay [18], 96.4%; in assay [9] it was 116%; in assay [10], 90.2%; in assay [11], 81%. In addition, the growth in [19] is 57.7%; in assay [12], 112%; in assay [13], 43.6%; in assay [14] it was 84%; in assay [15], 121%; in assay [16], 103%. Besides, the growth in assay [17] was 103%.

Take `O=C(Cc1ccc2c(c1)CN(C1CCC(=O)NC1=O)C2=O)NCc1cccc2ccccc12` (centres undefined): the growth in [1] is -30.1% (active); in assay [2], 3.65% (active); in assay [3] it was -11.9% (active); in assay [4], 17.2%; in assay [5], 6.97% (active); in [6], -93.8% (active). Moreover, the growth in assay [7] was 4.05% (active); in [8], -48.3% (active); in [18], -10.6% (active); in assay [9], -45.7% (active); in assay [10], 1.9% (active); in assay [11], -7.92% (active). For the same molecule, the growth in assay [19] was -33.8% (active); in assay [12], 18%; in [13] it was -19% (active); in assay [14] it was 7.68% (active); in [15], -13.2% (active); in [16] it was 9.65% (active). In [17], the growth is -15.2% (active).

`CC(C)c1ccc(C(=O)Nc2sc3c(c2C(N)=O)CCC(=O)C3=O)cc1`: the growth in assay [1] is 71.5%; in assay [2], 110%; in assay [3], 97.4%; in assay [4], 92.6%; in [5] it was 82.8%; in assay [6], 99.1%. Also, the growth is 94.3% in [7]; 82.7% in assay [8]; 110% in assay [18]; 98.8% in assay [9]; 87.9% in assay [10]; 94.7% in assay [11]. For the same molecule, the growth in [13] was 93.6%; in [14], 91.9%; in assay [15], 130%; in assay [16] it was 86.4%.

Take `CC1(c2ccccc2)NC(=O)N(CC(=O)Nc2ccc(C(=O)/C=C/C=C/c3ccccc3)cc2)C1=O` (centres undefined): the growth in [1] is 12.8%; in assay [2], 25.4%; in assay [3], 61.6%; in assay [4] it was 14.7%; in assay [5] it was 36.4%; in assay [6], 51.6%. Further, the growth was 43.1% in assay [7]; 26% in assay [8]; 70.9% in assay [18]; 90% in assay [9]; 71.6% in [10]; 66.9% in assay [11]. The growth in assay [12] was 84.6%; in assay [13], 48.4%; in [14], 63.2%; in assay [15] it was 70.6%; in [16], 32.4%; in assay [17] it was 18.6%.
